The source of these data is PubChem BioAssay AID651814 (National Center for Advancing Translational Sciences (NCATS), 2012).

Among all 2,100 compounds or so, about 590 (28%) were called active. Inconclusive results (about 42%) are left out. The list shows a part of the results. A number with no mark means an inactive call. Calls come from the whole dose curve; as a rule, active = well fitted inhibition curve with a large enough effect; inconclusive = small, poorly fitted or top-dose-only effect; inactive = flat fitted curve, though single readings scatter.
Potency is the fitted concentration of half-maximal effect.

Chain of DNA dC->dU-editing enzyme APOBEC-3F (Homo sapiens) (Q8IUX4 whole entry, looked up): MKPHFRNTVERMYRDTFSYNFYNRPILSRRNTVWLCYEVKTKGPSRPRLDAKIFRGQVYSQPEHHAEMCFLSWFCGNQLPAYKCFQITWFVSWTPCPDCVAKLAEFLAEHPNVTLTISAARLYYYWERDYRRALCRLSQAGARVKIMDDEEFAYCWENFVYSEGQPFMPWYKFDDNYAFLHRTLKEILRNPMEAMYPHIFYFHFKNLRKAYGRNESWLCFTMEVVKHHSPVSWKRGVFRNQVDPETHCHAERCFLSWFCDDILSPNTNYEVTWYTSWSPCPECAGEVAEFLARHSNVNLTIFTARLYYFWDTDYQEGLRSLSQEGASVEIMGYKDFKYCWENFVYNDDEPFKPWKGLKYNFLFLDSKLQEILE

This assay concerns the target DNA dC->dU-editing enzyme APOBEC-3F (Homo sapiens) (UniProt Q8IUX4). Kind of assay: qHTS for inhibitors of Vif-A3F interactions: Cherry picks.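 For max response: % of control where 0% means no effect; active compounds raise eYFP fluorescence by blocking Vif-driven A3F loss.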 Note: nearly all actives have a fitted effect of over 70% in size. The conditions noted are these: HeLa A3F-eYFP + Vif (tagged APOBEC3F with the HIV-1 protein that degrades it), eYFP fluorescence, 24 h. The text has this:
The recent discovery and characterization of host restriction factors, which provide a potent defense to invading retroviruses, has provided new targets for antiviral drug development. APOBEC3G (A3G) and APOBEC3F (A3F) are potent cytidine deaminases that block HIV-1 replication; HIV-1 expresses the Vif protein, which counteracts A3G and A3F by binding to them and inducing their proteasomal degradation. The Vif-A3G and Vif-A3F interactions provide two potential targets for development of small molecules which can interfere with the ability of Vif to degrade A3G or A3F. […] To identify inhibitors that can interfere with Vif mediated degradation of A3G and A3F, we have developed Hela cell lines that stably express A3G or A3F tagged with eYFP at the C-terminal end (A3G-eYFP or A3F-eYFP, respectively) and Vif. In the absence of an inhibitor, Vif induces degradation of A3G-eYFP and A3F-eYFP, and the cells are not fluorescent. In the presence of an inhibitor, it is expected that Vif will be unable to degrade A3G-eYFP and/or A3F-eYFP, resulting in an increase in yellow fluorescence. In this assay, Vif A3F was screened against the cherry picks ordered from the MLSMR. NIH Chemical Genomics Center [NCGC] NIH Molecular Libraries Probe Centers Network [MLPCN] MLPCN Grant: MH093245 Assay Submitter (PI): Vinay Pathak, National Cancer Institute
A3F-Vif cells were harvested from T225 flask and resuspended in phenol free OPTI-MEM medium with 5% FBS. Then 5 uL of 140,000 cells/mL resuspended cells was dispensed into each well of low base Aurora COC 1,536-well plates (black walled, clear bottom) using a Multidrop Combi dispenser. After overnight culture at 37 deg C with 5% CO2, a total of 23 nL of compounds at 5 selected concentrations from the NPC or positive control (2 mM stock of MG132) in DMSO was transferred to each well of the assay plate using a pintool (Kalypsys, San Diego, CA), and the plates were further incubated at 37 deg C with 5% CO2 for 24 hours. After that, the plates were measured on Acumen Explorer (TTP Lab Tech). The fluorescence was detected by 488 nm/Ex and […].
For orientation: Quantitative high-throughput screening tests each substance at several concentrations.
Consider `CCN(CC)c1ccc(N=Cc2c(O)n(CCC3=CCCCC3)c(=O)[nH]c2=O)cc1`, for which the Potency is 3.66 µM (active).
Same read-out and setting: to `CCCCNC(=O)/C(C#N)=c1\s/c(=C\c2ccccc2OC(F)F)c(=O)n1CCCOC` belongs 16.4 µM (active).
Regarding `Cc1cc(/C=C2\C(=O)NC(=O)N(c3ccc(Br)cc3)C2=O)c(C)n1C`, the max response was -6.73%.
Take `O=c1[nH]c(=O)n(Cc2ccccc2Cl)c(O)c1/C=C1/C=CC=N1`: the Potency is 9.2 µM (active).
On the same count and under the same terms, with `CCN(CC)c1ccc(N=Cc2c(O)n(Cc3ccccc3)c(=O)[nH]c2=O)cc1` the figure was 3.26 µM (active).
As for `CN1C(=O)/C(=C\c2ccc(N3CCCCC3)o2)C(=O)NC1=S`, the Potency was 14 µM (active).
With `CC/C(=N\NC(=O)c1ccccc1O)c1c(O)n(Cc2ccccc2)c(=O)[nH]c1=O`, the max response was -28.7%.
In the case of `Cc1cccc(CN2CCCC(C(=O)c3cccc(OC(C)C)c3)C2)n1` (stereo not drawn), the max response is 3.61%.
In the case of `Cc1cc(N2CCCC2)ccc1C=C(C#N)C#N`, the Potency is 7.31 µM (active).
Regarding `COC(=O)C1=C(C)N(Cc2ccco2)C(=O)/C1=C\c1ccc(N(C)C)cc1`, the Potency was 13 µM (active).
On the same count and under the same terms, with `Cc1nn(Cc2ccccc2)c(C)c1C(=O)OCC(=O)Nc1ccccc1SCC#N` the figure was 14 µM (active); with `O=C1NC(=O)N(c2ccc3c(c2)OCO3)C(=O)/C1=C/c1ccc(N2CCCCC2)o1`, 23.1 µM (active).
For the compound `O=C1NC(=O)N(c2ccc3c(c2)OCO3)C(=O)/C1=C\c1ccc(N2CCCCC2)o1`, the Potency is 18.4 µM (active).
On the same count and under the same terms, with `Cc1ccc(CNC(=O)c2ccccc2NC(=O)c2nsc3ccccc23)cc1` the figure was 20.6 µM (active); with `CCN(CC)c1ccc(/C=C2\C(=O)NC(=S)N(C)C2=O)o1`, 14 µM (active); with `CCCCCn1c(NC(=O)c2ccco2)c(C(=O)OCC)c2nc3ccccc3nc21`, 15.8 µM (active).
`O=C1NC(=S)SC1=Cc1ccc(N(CCCl)CCCl)cc1`: the Potency was 14 µM (active).
The same measure, in the same setting: to `O=Cc1c(C(=O)O)n(Cc2ccc(Cl)cc2)c2ccccc12` belongs 20.6 µM (active).
Still for that read-out and setting: to `CC(C)c1ccc(N2C(=O)NC(=O)/C(=C\C=C\c3ccco3)C2=O)cc1` belongs 17.7 µM (active); to `CC(=O)OC1C2(CC3N4C(=O)C5(CO)SSC4(CC31O)C(=O)N5C)OC(C)C(C)(C)C2=O` (stereo not drawn), 6.27 µM (active).
As for `CN(C)c1ccc(/C=C/C=C2/C(=O)NC(=O)N(c3ccccc3)C2=O)cc1`, the Potency was 16.4 µM (active).
On the same count and under the same terms, with `CN1CCN(c2ccc(/C=C3\C(=O)NC(=S)N(c4cccc(Br)c4)C3=O)o2)CC1` the figure was 18.4 µM (active); with `CC(C)CCCn1c(O)c(/C=C2/C=CC=N2)c(=O)[nH]c1=O`, 18.4 µM (active); with `Nc1ccc2c3c(cccc13)-c1ccccc1-2`, 4.11 µM (active).
Regarding `Cc1ccc(/C=C2/C(=O)NC(=O)N(CCc3ccc(F)cc3)C2=O)s1`, the max response is -13.3%.
For the compound `O=c1[nH]c(CN2CC=C(c3ccccc3)CC2)nc2scc(-c3ccccc3)c12`, the Potency was 18.4 µM (active).
In the case of `O=C1NC(=O)N(Cc2ccc(F)cc2)C(=O)/C1=C\C=C\c1ccco1`, the max response is -29.5%.
`CN1/C(=C\C=C2C(=O)NC(=O)NC2=O)C(C)(C)c2ccccc21`: the max response was -9.38%.
Consider `CN1C(=O)C(=Cc2ccc(N3CCCCC3)o2)C(=O)N(C)C1=S`, for which the Potency is 5.17 µM (active).
Still for that read-out and setting: with `CC1=CC(=Cc2sc3ccccc3[n+]2C)C=C(C)O1` the figure was 5.17 µM (active); with `Cc1cccc(-n2c(/C=C/c3c(C)[nH]c4ccccc34)nc3ccccc3c2=O)c1`, 20.6 µM (active).
On to `COc1cc(C2C(C#N)=C(N)Oc3cc(O)ccc32)cc(OC)c1OC` (stereo not drawn), for which the Potency was 1.98 µM (active).
Still for that read-out and setting: to `O=c1c2ccccc2nc(/C=C/c2ccc([N+](=O)[O-])o2)n1-c1ccc(O)cc1` belongs 12.5 µM (active); to `Cc1ccccc1-n1c(/C=C/c2ccc(N(C)C)cc2)nc2ccccc2c1=O`, 3.26 µM (active); to `CN1C(=O)C(=Cc2ccc(N3CCOCC3)o2)C(=O)N(C)C1=O`, 18.4 µM (active).
Regarding `Cc1ccc(N2C(=O)NC(=O)/C(=C\C=C\c3ccco3)C2=O)cc1C`, the max response is -16.6%.
On the same count and under the same terms, with `O=c1nc(/C=C/c2ccc(Cl)cc2Cl)cc(C(F)(F)F)[nH]1` the figure was -25.1%.
`CCCCn1c(O)c(C(=O)/C=C/c2c[nH]c3ccccc23)c(=O)[nH]c1=O`: the Potency was 12.5 µM (active).
On the same count and under the same terms, with `O=C(Cc1ccccc1)c1ccccn1` the figure was 17.7 µM (active); with `CCS(=O)(=O)N1N=C(c2cccc(NS(C)(=O)=O)c2)CC1c1ccccc1` (stereo not drawn), 23.1 µM (active); with `CN1C(=O)/C(=C/c2ccc(N3CCCCCC3)o2)C(=O)NC1=S`, 12.5 µM (active).
On the same count and under the same terms, with `CN1C(=O)C(=Cc2ccc(N3CCOCC3)o2)C(=O)N(C)C1=S` the figure was 23.1 µM (active); with `CCN(CC)c1ccc(C=C2C(=O)N(C)C(=S)N(C)C2=O)o1`, 3.96 µM (active).
Take `COCCNC(=O)c1c(NC(=O)c2ccc(Br)o2)n(Cc2ccccc2)c2nc3ccccc3nc12`: the max response was -6.71%.
`COc1ccccc1-n1c(/C=C/c2ccc(O)cc2)nc2ccccc2c1=O`: the max response was -0.327%.
With `O=C1NC(=O)N(Cc2ccc(F)cc2)C(=O)/C1=C\c1ccoc1`, the max response was -24.2%.
For `ClCCN(CCCl)c1ccc(C=Cc2ccncn2)cc1`, the max response is -17%.
On the same count and under the same terms, with `CCC(C)N1C(=O)/C(=C\c2ccc(N3CCCCCC3)cc2)C(=O)NC1=S` (stereo not drawn) the figure was -14.3%.
